Measured values as given in ChEMBL document CHEMBL3988442, “University of Dundee, Small-Polar-MMV Screening Library” (2021).
For some assays here: Potency and affinity values are given separately.

Experiments:
Design in all cases: scale not given: direction of the effect not stated beside the values
[1] = target: Protein translocase subunit SecA (Escherichia coli (strain K12)) (UniProt P10408); assay: Assay to Identify E. coli SecA ATPase Inhibitors; type: functional; details: 30 µM
[2] = target: T1, Ubiquitin-activating enzyme e1, putative (Leishmania donovani (strain BPK282A1)) (UniProt E9BSI1); assay: Leishmania donovani Ubiquitin Activating Enzyme (LdE1); type: functional; details: 30 µM
T1 sequence (whole entry): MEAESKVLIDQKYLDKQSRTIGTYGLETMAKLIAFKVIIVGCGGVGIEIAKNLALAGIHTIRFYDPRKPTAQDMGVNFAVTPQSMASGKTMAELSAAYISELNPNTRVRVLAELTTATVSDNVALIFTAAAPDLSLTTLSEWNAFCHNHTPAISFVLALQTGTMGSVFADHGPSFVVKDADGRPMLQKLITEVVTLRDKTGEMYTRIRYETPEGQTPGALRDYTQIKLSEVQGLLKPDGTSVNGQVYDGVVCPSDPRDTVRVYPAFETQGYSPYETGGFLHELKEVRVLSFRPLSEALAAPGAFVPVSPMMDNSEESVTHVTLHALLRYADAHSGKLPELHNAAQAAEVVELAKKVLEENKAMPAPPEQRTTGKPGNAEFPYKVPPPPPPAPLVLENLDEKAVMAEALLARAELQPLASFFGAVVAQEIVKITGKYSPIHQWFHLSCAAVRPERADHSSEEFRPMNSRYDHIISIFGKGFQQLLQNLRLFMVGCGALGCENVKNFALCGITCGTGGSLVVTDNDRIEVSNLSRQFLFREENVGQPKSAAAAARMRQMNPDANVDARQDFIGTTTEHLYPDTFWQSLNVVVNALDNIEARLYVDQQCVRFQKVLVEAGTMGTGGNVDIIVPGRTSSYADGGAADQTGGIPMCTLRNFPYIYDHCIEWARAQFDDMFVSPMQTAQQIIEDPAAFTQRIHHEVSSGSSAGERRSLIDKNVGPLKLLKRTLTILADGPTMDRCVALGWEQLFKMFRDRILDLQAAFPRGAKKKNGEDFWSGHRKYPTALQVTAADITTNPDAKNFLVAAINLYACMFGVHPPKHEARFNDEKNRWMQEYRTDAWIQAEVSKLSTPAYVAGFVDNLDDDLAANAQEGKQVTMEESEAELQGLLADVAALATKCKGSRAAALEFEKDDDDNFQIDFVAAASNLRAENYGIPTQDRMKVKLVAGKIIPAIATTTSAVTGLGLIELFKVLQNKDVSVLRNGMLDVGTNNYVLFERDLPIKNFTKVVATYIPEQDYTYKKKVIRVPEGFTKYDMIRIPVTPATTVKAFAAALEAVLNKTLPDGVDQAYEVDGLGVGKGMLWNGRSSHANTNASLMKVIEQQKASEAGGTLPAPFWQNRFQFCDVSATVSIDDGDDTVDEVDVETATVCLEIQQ

[3] = target: AMP-activated protein kinase, AMPK (Homo sapiens) (UniProt P54646+O43741+P54619+Q9UGJ0+Q9Y478+Q13131+Q9UGI9); assay: AMP-dependent Kinase enzyme assay. An in vitro enzyme assay that detects ADP turnover that is directly proportional to AMPK activity. This uses naive AMPK that is activated during the assay with MK-8722; type: functional; details: 30 µM
[4] = target: Sialic acid-binding Ig-like lectin 9 (Homo sapiens) (UniProt Q9Y336); assay: Hs-Siglec9 ALPHAscreen SOP 20170721; details: 10 µM
Sialic acid-binding Ig-like lectin 9 (Homo sapiens), sequence (Q9Y336 whole entry): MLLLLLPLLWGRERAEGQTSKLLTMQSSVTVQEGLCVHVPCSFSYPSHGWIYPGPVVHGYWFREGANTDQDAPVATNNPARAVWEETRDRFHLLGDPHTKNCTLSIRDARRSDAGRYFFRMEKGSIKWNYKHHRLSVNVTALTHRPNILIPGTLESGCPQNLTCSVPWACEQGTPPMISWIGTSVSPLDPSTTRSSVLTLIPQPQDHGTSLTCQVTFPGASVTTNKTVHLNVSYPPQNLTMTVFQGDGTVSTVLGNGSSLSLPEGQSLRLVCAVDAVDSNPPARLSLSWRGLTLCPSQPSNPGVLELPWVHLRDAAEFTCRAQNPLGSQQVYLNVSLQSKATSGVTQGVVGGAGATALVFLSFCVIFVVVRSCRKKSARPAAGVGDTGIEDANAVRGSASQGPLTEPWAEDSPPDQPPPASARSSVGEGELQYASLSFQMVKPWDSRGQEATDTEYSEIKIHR

Trypanosoma cruzi = assay: Trypanosoma cruzi phosphomannomutase and mannose-1-phosphate guanylyltransferase assay; type: functional; details: 10 µM
[5] = target: T2, Arginase-2, mitochondrial (Homo sapiens) (UniProt P78540); assay: in vitro enzyme assay to detect the production of urea directly proportional to the activity of Arginase II; type: functional; details: 33.3 µM; further: in the data most compounds retested in dose-response had high values
T2 sequence (whole entry): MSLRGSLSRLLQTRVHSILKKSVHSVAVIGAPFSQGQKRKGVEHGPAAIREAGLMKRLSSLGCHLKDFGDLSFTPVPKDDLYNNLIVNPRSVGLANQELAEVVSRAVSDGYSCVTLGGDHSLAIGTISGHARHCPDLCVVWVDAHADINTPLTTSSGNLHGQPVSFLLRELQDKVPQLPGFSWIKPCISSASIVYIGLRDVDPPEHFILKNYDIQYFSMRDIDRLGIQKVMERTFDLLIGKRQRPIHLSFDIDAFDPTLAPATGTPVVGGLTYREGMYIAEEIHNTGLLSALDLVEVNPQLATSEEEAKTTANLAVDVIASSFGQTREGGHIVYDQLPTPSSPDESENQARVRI

[6] = target: T3, Proteasome subunit beta (Trypanosoma cruzi) (UniProt O96673); assay: Trypanosoma cruzi proteasome chymotrypsin-like activity (TcProtChymo) assay.; further: in the data most compounds retested in dose-response had high values; type: functional; details: 9.37 µM
T3 sequence (whole entry): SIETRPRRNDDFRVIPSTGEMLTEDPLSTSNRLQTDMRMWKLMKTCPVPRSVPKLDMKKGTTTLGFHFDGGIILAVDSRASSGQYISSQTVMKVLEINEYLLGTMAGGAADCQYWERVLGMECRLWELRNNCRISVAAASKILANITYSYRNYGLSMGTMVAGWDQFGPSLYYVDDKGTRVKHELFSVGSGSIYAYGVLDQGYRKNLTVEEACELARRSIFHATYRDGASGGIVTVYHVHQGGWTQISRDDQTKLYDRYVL

Homo sapiens = species on record: Homo sapiens; assay: To identify inhibition of the IFN signalling (Jak-Stat) pathway via expression of an eGFP reporter gene under the control of an IFN-stimulated response element (ISRE) containing MxA promoter.; type: functional; details: 30 µM
[7] = target: T4, Tyrosyl-tRNA synthetase, putative (Trypanosoma cruzi (strain CL Brener)) (UniProt Q4DSP6); assay: Trypanosoma cruzi tyrosyl tRNA synthetase (TcYRS) _High Tyrosine SOP; type: functional; details: 30 µM; further: in the data most compounds retested in dose-response had high values
T4 sequence (whole entry): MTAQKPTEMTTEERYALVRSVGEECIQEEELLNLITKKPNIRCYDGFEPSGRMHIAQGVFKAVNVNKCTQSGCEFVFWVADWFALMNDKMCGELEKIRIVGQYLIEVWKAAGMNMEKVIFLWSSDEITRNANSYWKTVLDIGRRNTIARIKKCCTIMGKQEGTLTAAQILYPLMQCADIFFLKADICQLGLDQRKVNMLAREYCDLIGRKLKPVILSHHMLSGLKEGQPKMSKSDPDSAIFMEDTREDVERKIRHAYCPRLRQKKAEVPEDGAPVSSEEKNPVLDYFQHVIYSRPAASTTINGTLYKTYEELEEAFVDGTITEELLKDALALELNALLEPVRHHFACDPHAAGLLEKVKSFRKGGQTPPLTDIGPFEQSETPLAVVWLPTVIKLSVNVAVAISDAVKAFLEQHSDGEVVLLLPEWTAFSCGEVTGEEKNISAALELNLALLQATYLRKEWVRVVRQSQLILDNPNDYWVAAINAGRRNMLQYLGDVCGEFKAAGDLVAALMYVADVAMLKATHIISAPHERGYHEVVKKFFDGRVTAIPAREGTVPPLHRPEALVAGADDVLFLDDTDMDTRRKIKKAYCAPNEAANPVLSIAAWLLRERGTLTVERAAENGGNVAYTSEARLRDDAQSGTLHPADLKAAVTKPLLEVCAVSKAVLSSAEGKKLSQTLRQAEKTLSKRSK

[8] = target: T4, Tyrosyl-tRNA synthetase, putative (Trypanosoma cruzi (strain CL Brener)); assay: Trypanosoma cruzi tyrosyl tRNA synthetase (TcYRS) SOP; type: functional; details: 30 µM
[9] = target: Chromo domain-containing protein 1 (Saccharomyces cerevisiae (strain ATCC 204508 / S288c) (Baker's yeast)) (UniProt P32657); assay: ScCHD-1 Enzyme Inhibition Assay; type: functional; details: 30 µM; further: in the data most compounds retested in dose-response had high values
Chromo domain-containing protein 1 (Saccharomyces cerevisiae (strain ATCC 204508 / S288c) (Baker's yeast)), sequence (P32657 whole entry, the tested form may be a part): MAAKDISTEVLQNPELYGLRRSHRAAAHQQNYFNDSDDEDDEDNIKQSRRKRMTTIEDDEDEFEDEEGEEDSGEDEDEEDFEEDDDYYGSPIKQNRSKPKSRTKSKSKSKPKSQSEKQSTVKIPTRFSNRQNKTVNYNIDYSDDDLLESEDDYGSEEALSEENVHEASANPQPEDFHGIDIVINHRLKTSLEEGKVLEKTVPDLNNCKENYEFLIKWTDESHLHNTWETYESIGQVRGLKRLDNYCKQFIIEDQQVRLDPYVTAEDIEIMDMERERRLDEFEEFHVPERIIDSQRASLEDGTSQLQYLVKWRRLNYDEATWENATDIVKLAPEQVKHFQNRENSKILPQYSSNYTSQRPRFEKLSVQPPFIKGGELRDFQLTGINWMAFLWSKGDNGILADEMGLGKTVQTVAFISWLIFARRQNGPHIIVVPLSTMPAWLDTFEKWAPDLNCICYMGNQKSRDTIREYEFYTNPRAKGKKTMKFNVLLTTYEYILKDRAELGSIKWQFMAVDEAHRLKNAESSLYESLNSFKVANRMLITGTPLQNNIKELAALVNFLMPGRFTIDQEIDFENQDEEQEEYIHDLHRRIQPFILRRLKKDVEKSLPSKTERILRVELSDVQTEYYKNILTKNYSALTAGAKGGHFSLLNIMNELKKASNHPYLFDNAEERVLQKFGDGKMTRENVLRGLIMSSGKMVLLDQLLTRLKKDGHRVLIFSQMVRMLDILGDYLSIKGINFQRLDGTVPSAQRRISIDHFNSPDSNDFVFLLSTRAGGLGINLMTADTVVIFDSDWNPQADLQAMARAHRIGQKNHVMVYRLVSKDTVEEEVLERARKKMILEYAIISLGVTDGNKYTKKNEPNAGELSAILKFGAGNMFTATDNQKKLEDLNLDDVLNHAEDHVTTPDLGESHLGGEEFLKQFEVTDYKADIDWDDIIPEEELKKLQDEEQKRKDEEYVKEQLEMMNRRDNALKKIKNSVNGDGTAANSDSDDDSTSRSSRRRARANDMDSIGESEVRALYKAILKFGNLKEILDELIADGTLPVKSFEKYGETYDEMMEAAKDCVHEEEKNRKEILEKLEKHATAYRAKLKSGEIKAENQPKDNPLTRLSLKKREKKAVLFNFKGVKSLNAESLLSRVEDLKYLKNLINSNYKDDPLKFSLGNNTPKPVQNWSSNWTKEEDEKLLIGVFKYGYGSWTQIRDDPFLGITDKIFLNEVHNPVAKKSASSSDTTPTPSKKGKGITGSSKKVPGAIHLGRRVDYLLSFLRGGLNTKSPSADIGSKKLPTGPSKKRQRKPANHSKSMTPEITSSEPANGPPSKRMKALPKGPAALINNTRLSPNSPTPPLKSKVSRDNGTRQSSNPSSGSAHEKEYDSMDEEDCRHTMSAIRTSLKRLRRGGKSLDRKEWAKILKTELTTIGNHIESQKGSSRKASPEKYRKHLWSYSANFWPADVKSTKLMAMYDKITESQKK

Protein translocase subunit SecA (Escherichia coli (strain K12)), sequence (P10408 whole entry): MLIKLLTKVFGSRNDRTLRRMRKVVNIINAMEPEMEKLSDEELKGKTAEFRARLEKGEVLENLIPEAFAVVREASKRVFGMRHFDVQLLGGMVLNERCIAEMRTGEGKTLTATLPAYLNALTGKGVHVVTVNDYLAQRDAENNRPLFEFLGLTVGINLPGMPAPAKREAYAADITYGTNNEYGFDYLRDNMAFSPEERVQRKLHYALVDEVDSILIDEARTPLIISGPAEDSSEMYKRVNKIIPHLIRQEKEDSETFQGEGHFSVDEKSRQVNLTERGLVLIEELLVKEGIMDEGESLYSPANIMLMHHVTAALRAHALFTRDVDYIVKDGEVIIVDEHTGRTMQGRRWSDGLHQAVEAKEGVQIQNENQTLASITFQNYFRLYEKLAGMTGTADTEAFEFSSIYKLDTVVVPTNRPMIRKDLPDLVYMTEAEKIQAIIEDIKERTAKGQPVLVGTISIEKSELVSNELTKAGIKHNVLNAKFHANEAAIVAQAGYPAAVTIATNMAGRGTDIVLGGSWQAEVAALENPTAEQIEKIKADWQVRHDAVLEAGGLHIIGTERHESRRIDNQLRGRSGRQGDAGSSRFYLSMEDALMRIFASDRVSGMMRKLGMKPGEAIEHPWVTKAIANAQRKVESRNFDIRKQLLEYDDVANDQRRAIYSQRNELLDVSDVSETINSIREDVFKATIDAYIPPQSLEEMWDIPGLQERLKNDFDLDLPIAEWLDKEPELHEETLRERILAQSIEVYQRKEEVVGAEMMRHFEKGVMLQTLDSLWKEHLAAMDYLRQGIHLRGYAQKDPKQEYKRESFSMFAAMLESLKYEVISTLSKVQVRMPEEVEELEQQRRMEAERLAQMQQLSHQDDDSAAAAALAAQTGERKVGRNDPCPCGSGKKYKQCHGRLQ

Row | Structure (SMILES) | Percent Effect [1] [%] | Percent Effect [2] [%] | Percent Effect [3] [%] | Percent Effect [4] [%] | Percent Effect (Trypanosoma cruzi) [%] | Percent Effect [5] [%] | Percent Effect [6] [%] | Percent Effect (Homo sapiens) [%] | Percent Effect [7] [%] | Percent Effect [8] [%] | Percent Effect [9] [%]
1 | O=C(c1cccc(CNS(=O)(=O)c2ccccc2F)c1)N1CCCC1 | -3.56 | 15.6 | 1.76 | 3.25 | 2.25 | 0.21 | 5.25 | 24.1 | 5.71 | 18.8 | -5.99
2 | CC(OCC(F)(F)F)C(=O)Nc1ccc(-n2cncn2)nc1 (stereo not given) | -3 | 2.6 | 24.5 | -9.5 | -1.27 | 1.05 | 8.49 | 22.3 | 5.71 | 9.41 | -17.1
3 | O=S(=O)(NCc1ccccc1Cn1cncn1)C1CCCC1 | -2.89 | 8.86 | 4.47 | 2.98 | -3.59 | 1.5 | 10.1 | 5.73 | 8.33 | 12.7 | -12.6
4 | CN(C)C(=O)N1CCOCC2(CCN(c3ccccn3)C2)C1 (stereo not given) | -1.92 | -2.7 | -1.14 | -5.57 | -2.64 | 2.23 | 9.19 | -4.16 | 1.07 | 1.24 | -3.16
5 | Cc1nn(CC(=O)N2CCN(c3ccncc3)CC2)c(C)c1Cl | -3.26 | 10.5 | 1.94 | 4.31 | 1.66 | -18.9 | 12.6 | 16.3 | 5.32 | 15.6 | -7.63
6 | O=C(CN1CCOC(Cn2cccn2)C1)NCc1cccs1 (stereo not given) | 0.0678 | -2.7 | -5.7 | 11.3 | 1.58 | -0.924 | 1.98 | -5.12 | 0.99 | 3.66 | -4.1
7 | CC(C)CN1CCCn2nc(CNC(=O)CCCc3cn[nH]c3)cc2C1 | -4.55 | 2.67 | 1.75 | 9.18 | 6.91 | -0.521 | 10.8 | 0.658 | 6.01 | 11.1 | -7.73
8 | Cc1cccc(C(=O)N2CCN(S(C)(=O)=O)[C@@H](C)C2)c1C | -5.53 | -2.74 | 15.2 | -4.05 | -1.57 | -2.27 | 0.71 | 9.6 | 0 | 0 | 0.913
9 | CC(NC(=O)CNCCn1cccn1)c1ccc2c(c1)CCCC2 (stereo not given) | -8.2 | 13 | -1.74 | 15.8 | 3.37 | -6.41 | 9.46 | -3.61 | 12.6 | 26.8 | -9.3
10 | CNc1nc(CNC(=O)Nc2ccccc2-c2noc(C)n2)cs1 | -1.81 | -2.63 | -2.79 | -0.349 | -3.19 | -1.92 | 3.01 | 17.1 | 1.47 | -4.88 | -4.83
